Laboratory results taken from PubChem BioAssay AID743171 (National Center for Advancing Translational Sciences (NCATS), 2013).
Values joined by “and” are separate entries in the source; they are usually repeats but may differ in a detail not shown here. Equal entries are not always repeated. Records with an inconclusive call do not appear. Active and inactive are the calls of the source. Calls come from the whole dose curve; as a rule, active = well fitted inhibition curve with a large enough effect; inconclusive = small, poorly fitted or top-dose-only effect; inactive = flat fitted curve, though single readings scatter.

Target: 15-hydroxyprostaglandin dehydrogenase [NAD(+)] (Homo sapiens) (UniProt P15428)
Assay: Extended Characterization of HPGD Inhibitors: Activity in Primary Assay (HPGD)
Summary of the method: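 Enzyme (20 nM final) preincubated 15 min at room temperature with compounds across several concentrations (qHTS); reaction started with NAD+ and PGE2 (1 mM and 30 uM in substrate solution). NADH fluorescence (ex 340/em 450) read kinetically, last-minus-first normalized to controls.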

Sequence of 15-hydroxyprostaglandin dehydrogenase [NAD(+)] (Homo sapiens) (P15428 whole entry, looked up): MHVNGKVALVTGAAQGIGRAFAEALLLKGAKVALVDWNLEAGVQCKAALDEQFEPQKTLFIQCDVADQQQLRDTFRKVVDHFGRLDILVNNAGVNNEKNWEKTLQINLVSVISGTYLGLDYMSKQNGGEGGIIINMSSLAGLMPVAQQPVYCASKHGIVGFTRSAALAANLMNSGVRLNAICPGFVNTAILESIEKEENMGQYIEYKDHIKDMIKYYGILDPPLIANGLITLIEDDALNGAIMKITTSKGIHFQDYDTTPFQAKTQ

`Cc1cccc(-n2cnc3cc(C(=O)N4CC(C)CC(C)C4)ccc32)c1` (stereo not given) was tested. Which Potency did it give?
The Potency was 271 nM (active).

With `Brc1cnc2nc(SCc3ccccc3)[nH]c2c1` as the molecule, how does the Potency read?
Its Potency is 8570 nM (active).

Which Potency does the source give for `COc1cccc(-n2cnc3cc(C(=O)N4CCCCC4)ccc32)c1` here?
The Potency was 19.2 nM (active).

How did the Potency turn out when `Brc1cnc2nc(SCc3ccccn3)[nH]c2c1` was run?
Its Potency is 3410 nM (active).

`Cc1cc(-c2nnc3n2CCC3)c(C)n1-c1ccccc1` was tested. Which Potency did it give?
The Potency was 3040 nM (active).

`Cc1cc(-c2nnc3n2CCCCCCC3)c(C)n1-c1ccccc1` was tested. Which Potency did it give?
The Potency was 383 nM (active).

Which Potency does the source give for `CC(C)(C)c1ccc(-n2cnc3cc(C(=O)N4CCCCC4)ccc32)cc1` here?
Its Potency is 54.1 nM (active).

For `O=C(c1ccc2c(c1)ncn2-c1cccc(C(F)(F)F)c1)N1CCCCC1`, which Potency is on record?
Its Potency is 48.2 nM (active).

`O=C(c1ccc2c(c1)ncn2-c1ccccc1)N1CCCCC1` was tested. Which Potency did it give?
The Potency was 21.5 nM (active).

For `Cc1cccc(-n2cnc3cc(C(=O)N4CCCC(C(C)C)C4)ccc32)c1` (stereo not given), which Potency is on record?
Its Potency is 48.2 nM (active).

Which Potency does the source give for `Cc1cccc(-n2cnc3cc(C(=O)N4CCCC(C)(C)C4)ccc32)c1` here?
The Potency was 68.1 nM (active).

Which Potency does the source give for `COc1ccc(CSc2nc3ncc(Br)cc3[nH]2)cc1F` here?
Its Potency is 85.7 nM (active).

Which Potency does the source give for `Cc1cccc(-n2cnc3cc(C(=O)N4CCC(C#N)CC4)ccc32)c1` here?
The Potency was 19200 nM (active).

How did the Potency turn out when `Cc1cccc(-n2cnc3cc(C(=O)N4CCC(Br)CC4)ccc32)c1` was run?
The Potency was 76.4 nM (active).

`Cc1cc(-c2nnc3n2CCCCC3)c(C)n1-c1ccccn1` was tested. Which Potency did it give?
Its Potency is 1080 nM (active).

`Cc1cc(-c2nnc3n2CCCCC3)c(C)n1-c1ccc(Cl)c(Cl)c1` was tested. Which Potency did it give?
Its Potency is 21.5 nM (active).

For `Cc1cccc(-n2cnc3cc(C(=O)NC4CCCCC4)ccc32)c1`, which Potency is on record?
The Potency was 3040 nM (active).

Which Potency does the source give for `Cc1ccc(-n2c(C)cc(-c3nnc4n3CCCCC4)c2C)cc1` here?
Its Potency is 34.1 nM (active).

Which Potency does the source give for `COc1ccccc1-n1cnc2cc(C(=O)N3CCCCC3)ccc21` here?
The Potency was 27.1 nM (active).

For `Cc1ccc(-n2cnc3cc(C(=O)N4CCCCC4)ccc32)cc1`, which Potency is on record?
The Potency was 19.2 nM (active).

How did the Potency turn out when `Cc1cccc(-n2cnc3cc(C(=O)N4CCCCC4)ccc32)c1` was run?
Its Potency is 34.1 nM (active) and 19.2 nM (active).

Which Potency does the source give for `COc1ccc(-n2cnc3cc(C(=O)N4CCCCC4)ccc32)cc1` here?
Its Potency is 19.2 nM (active).

`N#Cc1ccccc1CCc1nc2ncc(Br)cc2[nH]1` was tested. Which Potency did it give?
Its Potency is 19200 nM (active).

`Cc1cc(-c2nnc3n2CCCCC3)c(C)n1-c1ccc(C(F)(F)F)cc1` was tested. Which Potency did it give?
Its Potency is 68.1 nM (active).

`c1ccc(-n2cc(-c3nnc4n3CCCCC4)cn2)cc1` was tested. Which Potency did it give?
Its Potency is 3830 nM (active).

Which Potency does the source give for `CCCCNC(=O)c1ccc2c(c1)ncn2-c1cccc(C)c1` here?
The Potency was 1360 nM (active).

For `CC(C)(C)c1ccc(CSc2nc3ncc(Br)cc3[nH]2)cc1`, which Potency is on record?
The Potency was “inactive”.

With `Cc1cc(-c2nnc3n2CCCCC3)c(C)n1-c1ccc(C#N)cc1` as the molecule, how does the Potency read?
The Potency was 96.1 nM (active).

For `Cc1cccc(-n2cnc3cc(C(=O)N4CCC(N5CCOCC5)CC4)ccc32)c1`, which Potency is on record?
Its Potency is “inactive”.

`Cc1cc(-c2nnc3n2CCCCC3)c(C)n1-c1cccc(C#N)c1` was tested. Which Potency did it give?
Its Potency is 76.4 nM (active).
